Test results: the supplement of paper PMC11732987, “Enantioselective OTUD7B fragment discovery through chemoproteomics screening and high-throughput optimisation” (Communications Chemistry, 2025)

Columns and labels:
Assay in all cases: log2 ratio of Biotin-Ahx-Ub-VS probe labelling (compound/DMSO); higher = less target engagement, active = hit call of the paper (q ≤ 0.05, log2 ratio ≤ -1)
Conditions in all cases: treatment time: 3 h
[1] = compound: CCC1N(CCc2sccc12)C(=O)CCl
How it was run: (§1)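 DUBs in HEK293T lysate were labelled with Biotin-Ahx-Ub-VS (0.5 µM final, 1 h) after a 3 h treatment with compound at 50 or 200 µM or with DMSO, done in triplicate on 495 µg of lysate per sample. NeutrAvidin-enriched proteins were digested with LysC and trypsin and run by diaPASEF LC-MS/MS. Median-normalised label-free quantities gave average base-two log ratios of compound to DMSO by unpaired t-test, restricted to proteins with at least 2 unique peptides.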

[2] = compound: CN1c2ccccc2C(CS1(=O)=O)NC(=O)CCl
How it was run: as §1

[3] = compound: Cl.ClCC(=O)N1CCc2ncncc2C1
How it was run: as §1

[4] = compound: Cl.Cn1ncc2C(CCCc12)NC(=O)CCl
How it was run: as §1

[5] = compound: ClCC(=O)NC1CCOc2ccccc12
How it was run: as §1

[6] = compound: ClCC(=O)NC1CCCc2ccccc12
How it was run: (§2)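 Average ratios of compound to vehicle were obtained by unpaired t-test. Beforehand, 495 µg samples of HEK293T lysate in buffer with protease inhibitors were treated in triplicate with compound over a concentration series or vehicle for 3 h, then with 0.5 µM final Biotin-Ahx-Ub-VS for 1 h. Labelled deubiquitinases were NeutrAvidin-enriched, digested and quantified label-free by diaPASEF LC-MS/MS in Spectronaut, normalised to the global median. Values are log2 and cover proteins with at least two unique peptides.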

[7] = compound: ClCC(=O)N[C@@H]1CCCc2ccccc12
How it was run: as §2

[8] = compound: ClCC(=O)N[C@H]1CCCc2ccccc12
How it was run: as §2

[9] = compound: CCC1N(CCc2cc(OC)c(Cl)cc12)C(=O)CCl
How it was run: as §1

[10] = compound: CCCC1N(CCc2cc(OC)c(OC)cc12)C(=O)CCl
How it was run: as §1

Measured: log2 ratio of Biotin-Ahx-Ub-VS probe labelling

OTUD4 (UniProt Q01804)
UniProt Q01804, sequence (Q01804 whole entry): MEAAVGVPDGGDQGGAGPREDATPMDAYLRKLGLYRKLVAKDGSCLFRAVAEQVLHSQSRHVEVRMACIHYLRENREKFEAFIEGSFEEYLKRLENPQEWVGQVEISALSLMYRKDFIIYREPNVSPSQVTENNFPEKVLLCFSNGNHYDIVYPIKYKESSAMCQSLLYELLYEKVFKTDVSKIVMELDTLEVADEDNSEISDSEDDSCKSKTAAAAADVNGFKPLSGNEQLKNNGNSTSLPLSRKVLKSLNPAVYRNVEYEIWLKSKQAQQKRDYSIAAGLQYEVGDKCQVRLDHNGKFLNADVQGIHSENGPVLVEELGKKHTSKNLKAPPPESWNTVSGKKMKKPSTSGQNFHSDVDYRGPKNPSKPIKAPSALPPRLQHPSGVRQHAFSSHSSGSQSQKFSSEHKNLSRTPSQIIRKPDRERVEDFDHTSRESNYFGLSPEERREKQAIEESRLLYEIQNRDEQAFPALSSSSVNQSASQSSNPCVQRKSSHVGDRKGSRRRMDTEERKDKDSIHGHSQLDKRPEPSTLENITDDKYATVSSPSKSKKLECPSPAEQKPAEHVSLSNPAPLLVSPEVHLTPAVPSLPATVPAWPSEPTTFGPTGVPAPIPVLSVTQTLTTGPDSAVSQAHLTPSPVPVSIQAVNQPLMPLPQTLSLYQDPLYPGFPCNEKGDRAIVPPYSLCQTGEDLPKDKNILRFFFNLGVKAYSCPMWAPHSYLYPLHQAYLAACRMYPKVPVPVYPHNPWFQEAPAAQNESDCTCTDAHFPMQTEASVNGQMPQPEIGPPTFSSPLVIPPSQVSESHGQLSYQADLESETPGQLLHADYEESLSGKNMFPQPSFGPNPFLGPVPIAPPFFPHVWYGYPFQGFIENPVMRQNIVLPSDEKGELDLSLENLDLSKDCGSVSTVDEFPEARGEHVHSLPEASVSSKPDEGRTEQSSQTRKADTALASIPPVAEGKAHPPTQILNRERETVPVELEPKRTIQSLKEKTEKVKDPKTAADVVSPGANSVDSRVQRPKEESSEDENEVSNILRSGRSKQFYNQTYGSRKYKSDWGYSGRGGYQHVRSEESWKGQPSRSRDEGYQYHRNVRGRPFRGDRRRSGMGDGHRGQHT
inactive: [1]; compound concentration: 50uM -0.293 | [1]; compound concentration: 200uM -0.576 | [2]; compound concentration: 50uM -0.595 | [3]; compound concentration: 50uM -0.152 | [3]; compound concentration: 200uM -0.671 | [4]; compound concentration: 50uM -0.813 | [5]; compound concentration: 50uM -0.624 | [6]; compound concentration: 0.78uM -0.158 | [6]; compound concentration: 1.56uM -0.085 | [6]; compound concentration: 3.13uM -0.223 | [6]; compound concentration: 6.25uM -0.319 | [6]; compound concentration: 12.5uM -0.411 | [6]; compound concentration: 25uM -0.655 | [7]; compound concentration: 0.78uM -0.206 | [7]; compound concentration: 1.56uM -0.14 | [7]; compound concentration: 3.13uM -0.152 | [7]; compound concentration: 6.25uM -0.172 | [7]; compound concentration: 12.5uM -0.352 | [7]; compound concentration: 25uM -0.535 | [7]; compound concentration: 50uM -0.958 | [8]; compound concentration: 0.78uM -0.176 | [8]; compound concentration: 1.56uM -0.178 | [8]; compound concentration: 3.13uM -0.176 | [8]; compound concentration: 6.25uM -0.252 | [8]; compound concentration: 12.5uM -0.529 | [8]; compound concentration: 25uM -0.893 | [9]; compound concentration: 50uM -0.491 | [10]; compound concentration: 50uM -0.395 | [10]; compound concentration: 200uM -0.505
active: [2]; compound concentration: 200uM -1.51 | [4]; compound concentration: 200uM -1.46 | [5]; compound concentration: 200uM -1.33 | [6]; compound concentration: 50uM -1.21 | [6]; compound concentration: 100uM -1.92 | [6]; compound concentration: 200uM -2.86 | [7]; compound concentration: 100uM -1.39 | [7]; compound concentration: 200uM -2.13 | [8]; compound concentration: 50uM -1.41 | [8]; compound concentration: 100uM -2.07 | [8]; compound concentration: 200uM -2.61 | [9]; compound concentration: 200uM -1.4

USP22 (UniProt Q9UPT9)
UniProt Q9UPT9, sequence (Q9UPT9 whole entry): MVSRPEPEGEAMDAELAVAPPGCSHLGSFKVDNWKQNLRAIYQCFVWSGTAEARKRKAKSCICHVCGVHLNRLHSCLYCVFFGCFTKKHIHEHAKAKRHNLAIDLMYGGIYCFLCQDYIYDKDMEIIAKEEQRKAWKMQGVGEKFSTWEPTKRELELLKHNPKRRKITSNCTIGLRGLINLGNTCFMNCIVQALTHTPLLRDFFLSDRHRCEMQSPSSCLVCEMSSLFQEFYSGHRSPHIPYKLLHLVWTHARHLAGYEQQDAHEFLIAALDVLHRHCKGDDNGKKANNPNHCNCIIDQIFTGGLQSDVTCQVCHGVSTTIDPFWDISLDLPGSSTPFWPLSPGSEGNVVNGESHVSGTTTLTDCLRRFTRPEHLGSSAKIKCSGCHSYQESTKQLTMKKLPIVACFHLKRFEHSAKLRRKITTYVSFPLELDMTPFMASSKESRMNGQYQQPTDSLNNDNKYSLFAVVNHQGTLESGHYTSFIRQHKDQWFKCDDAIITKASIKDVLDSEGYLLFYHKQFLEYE
inactive: [1]; compound concentration: 50uM -0.0676 | [1]; compound concentration: 200uM -0.0769 | [2]; compound concentration: 50uM -0.0879 | [2]; compound concentration: 200uM -0.227 | [3]; compound concentration: 50uM 0.165 | [3]; compound concentration: 200uM -0.284 | [4]; compound concentration: 50uM 0.167 | [4]; compound concentration: 200uM -0.0888 | [5]; compound concentration: 50uM 0.0839 | [5]; compound concentration: 200uM -0.0221 | [6]; compound concentration: 0.78uM -0.256 | [6]; compound concentration: 1.56uM -0.271 | [6]; compound concentration: 3.13uM -0.269 | [6]; compound concentration: 6.25uM -0.318 | [6]; compound concentration: 12.5uM -0.0891 | [6]; compound concentration: 25uM -0.169 | [6]; compound concentration: 50uM -0.192 | [6]; compound concentration: 100uM -0.263 | [6]; compound concentration: 200uM -0.376 | [7]; compound concentration: 0.78uM -0.254 | [7]; compound concentration: 1.56uM -0.18 | [7]; compound concentration: 3.13uM -0.341 | [7]; compound concentration: 6.25uM -0.0166 | [7]; compound concentration: 12.5uM -0.101 | [7]; compound concentration: 25uM -0.166 | [7]; compound concentration: 50uM -0.259 | [7]; compound concentration: 100uM -0.0453 | [7]; compound concentration: 200uM -0.238 | [8]; compound concentration: 0.78uM -0.107 | [8]; compound concentration: 1.56uM -0.258 | [8]; compound concentration: 3.13uM -0.171 | [8]; compound concentration: 6.25uM -0.0996 | [8]; compound concentration: 12.5uM -0.17 | [8]; compound concentration: 25uM -0.0497 | [8]; compound concentration: 50uM -0.0246 | [8]; compound concentration: 100uM -0.0113 | [8]; compound concentration: 200uM -0.194 | [9]; compound concentration: 50uM -0.141 | [9]; compound concentration: 200uM -0.349 | [10]; compound concentration: 50uM -0.229 | [10]; compound concentration: 200uM -0.475

USP48 (UniProt Q86UV5)
inactive: [1]; compound concentration: 50uM 0.0438 | [1]; compound concentration: 200uM -0.229 | [2]; compound concentration: 50uM -0.0584 | [2]; compound concentration: 200uM -0.173 | [3]; compound concentration: 50uM 0.0472 | [3]; compound concentration: 200uM -0.0578 | [4]; compound concentration: 50uM 0.11 | [4]; compound concentration: 200uM -0.141 | [5]; compound concentration: 50uM -0.181 | [5]; compound concentration: 200uM 0.181 | [6]; compound concentration: 0.78uM -0.207 | [6]; compound concentration: 1.56uM -0.126 | [6]; compound concentration: 3.13uM -0.133 | [6]; compound concentration: 6.25uM -0.353 | [6]; compound concentration: 12.5uM -0.196 | [6]; compound concentration: 25uM -0.157 | [6]; compound concentration: 50uM -0.212 | [6]; compound concentration: 100uM -0.103 | [6]; compound concentration: 200uM -0.378 | [7]; compound concentration: 0.78uM -0.118 | [7]; compound concentration: 1.56uM 0.0156 | [7]; compound concentration: 3.13uM -0.424 | [7]; compound concentration: 6.25uM -0.193 | [7]; compound concentration: 12.5uM -0.0735 | [7]; compound concentration: 25uM -0.174 | [7]; compound concentration: 50uM -0.19 | [7]; compound concentration: 100uM -0.106 | [7]; compound concentration: 200uM -0.351 | [8]; compound concentration: 0.78uM -0.189 | [8]; compound concentration: 1.56uM -0.192 | [8]; compound concentration: 3.13uM -0.141 | [8]; compound concentration: 6.25uM -0.00525 | [8]; compound concentration: 12.5uM -0.0911 | [8]; compound concentration: 25uM -0.00111 | [8]; compound concentration: 50uM -0.0046 | [8]; compound concentration: 100uM -0.171 | [8]; compound concentration: 200uM -0.203 | [9]; compound concentration: 50uM -0.171 | [9]; compound concentration: 200uM -0.314 | [10]; compound concentration: 50uM -0.217 | [10]; compound concentration: 200uM -0.148

USP24 (UniProt Q9UPU5)
UniProt Q9UPU5, sequence (Q9UPU5 whole entry): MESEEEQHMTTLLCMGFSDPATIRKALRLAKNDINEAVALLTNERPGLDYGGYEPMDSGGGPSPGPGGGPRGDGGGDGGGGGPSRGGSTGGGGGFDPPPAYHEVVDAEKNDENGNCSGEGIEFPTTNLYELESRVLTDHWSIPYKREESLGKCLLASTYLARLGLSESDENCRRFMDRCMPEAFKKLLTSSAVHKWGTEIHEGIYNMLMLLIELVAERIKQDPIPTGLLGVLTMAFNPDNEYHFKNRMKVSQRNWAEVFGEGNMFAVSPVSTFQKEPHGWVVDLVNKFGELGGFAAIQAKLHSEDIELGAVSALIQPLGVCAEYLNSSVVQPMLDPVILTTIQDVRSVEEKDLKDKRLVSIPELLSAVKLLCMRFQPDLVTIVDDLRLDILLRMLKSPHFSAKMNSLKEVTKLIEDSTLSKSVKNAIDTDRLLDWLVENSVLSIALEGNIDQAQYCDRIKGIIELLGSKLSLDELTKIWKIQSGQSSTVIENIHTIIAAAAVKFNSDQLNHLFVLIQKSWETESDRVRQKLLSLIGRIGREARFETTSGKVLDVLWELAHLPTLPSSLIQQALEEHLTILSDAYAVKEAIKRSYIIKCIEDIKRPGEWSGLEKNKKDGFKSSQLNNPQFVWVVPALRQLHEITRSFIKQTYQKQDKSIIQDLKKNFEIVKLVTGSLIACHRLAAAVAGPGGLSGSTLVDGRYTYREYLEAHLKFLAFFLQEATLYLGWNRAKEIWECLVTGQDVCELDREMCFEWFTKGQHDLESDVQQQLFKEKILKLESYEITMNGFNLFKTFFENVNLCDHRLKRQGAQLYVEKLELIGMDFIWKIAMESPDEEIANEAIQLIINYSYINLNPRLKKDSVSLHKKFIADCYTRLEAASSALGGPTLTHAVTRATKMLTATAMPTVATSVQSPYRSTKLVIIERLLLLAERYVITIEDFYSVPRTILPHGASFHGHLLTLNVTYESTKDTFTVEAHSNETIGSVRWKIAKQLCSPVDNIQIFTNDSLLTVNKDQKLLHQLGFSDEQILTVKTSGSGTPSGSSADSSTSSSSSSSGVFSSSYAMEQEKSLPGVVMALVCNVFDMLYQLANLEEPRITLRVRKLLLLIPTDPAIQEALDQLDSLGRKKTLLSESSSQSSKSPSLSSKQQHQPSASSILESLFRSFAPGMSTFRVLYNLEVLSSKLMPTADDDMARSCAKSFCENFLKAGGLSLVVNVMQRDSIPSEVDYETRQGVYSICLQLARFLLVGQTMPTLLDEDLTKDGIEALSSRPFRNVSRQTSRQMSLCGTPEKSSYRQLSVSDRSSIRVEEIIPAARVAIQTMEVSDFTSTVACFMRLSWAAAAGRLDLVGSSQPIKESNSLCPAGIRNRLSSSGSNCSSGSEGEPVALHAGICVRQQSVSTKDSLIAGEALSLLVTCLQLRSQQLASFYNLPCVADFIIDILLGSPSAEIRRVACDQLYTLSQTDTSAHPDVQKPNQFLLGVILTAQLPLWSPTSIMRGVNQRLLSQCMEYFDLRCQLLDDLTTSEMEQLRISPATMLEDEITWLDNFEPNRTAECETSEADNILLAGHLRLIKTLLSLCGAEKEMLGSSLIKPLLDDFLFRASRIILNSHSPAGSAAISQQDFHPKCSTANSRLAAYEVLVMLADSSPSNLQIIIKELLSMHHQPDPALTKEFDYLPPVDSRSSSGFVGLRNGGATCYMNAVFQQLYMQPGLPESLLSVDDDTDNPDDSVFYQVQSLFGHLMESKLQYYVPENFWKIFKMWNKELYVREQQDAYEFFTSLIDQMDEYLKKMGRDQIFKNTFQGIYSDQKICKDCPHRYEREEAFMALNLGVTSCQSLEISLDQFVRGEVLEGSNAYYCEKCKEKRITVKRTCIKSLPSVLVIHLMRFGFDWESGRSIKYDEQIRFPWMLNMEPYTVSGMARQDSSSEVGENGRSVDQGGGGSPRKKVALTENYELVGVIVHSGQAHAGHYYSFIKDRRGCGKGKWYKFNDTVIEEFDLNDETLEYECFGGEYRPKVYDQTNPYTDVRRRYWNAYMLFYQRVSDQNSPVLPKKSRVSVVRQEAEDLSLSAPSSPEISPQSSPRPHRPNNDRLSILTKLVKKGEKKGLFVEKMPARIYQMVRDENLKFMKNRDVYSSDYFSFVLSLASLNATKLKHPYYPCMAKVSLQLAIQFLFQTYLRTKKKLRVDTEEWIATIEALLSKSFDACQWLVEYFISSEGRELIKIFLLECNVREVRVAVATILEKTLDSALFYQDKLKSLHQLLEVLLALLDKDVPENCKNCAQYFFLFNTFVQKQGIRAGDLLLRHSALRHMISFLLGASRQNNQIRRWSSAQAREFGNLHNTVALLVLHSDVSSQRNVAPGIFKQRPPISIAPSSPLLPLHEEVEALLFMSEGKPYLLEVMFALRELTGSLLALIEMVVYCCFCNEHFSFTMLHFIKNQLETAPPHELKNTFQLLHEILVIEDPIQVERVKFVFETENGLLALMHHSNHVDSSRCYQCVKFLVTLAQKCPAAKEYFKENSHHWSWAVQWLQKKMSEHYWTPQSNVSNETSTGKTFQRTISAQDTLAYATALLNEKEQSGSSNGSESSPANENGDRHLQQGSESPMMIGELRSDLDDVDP
active: [1]; compound concentration: 200uM -1.29 | [9]; compound concentration: 200uM -1.37 | [10]; compound concentration: 200uM -1.41
inactive: [1]; compound concentration: 50uM -0.392 | [2]; compound concentration: 50uM -0.121 | [2]; compound concentration: 200uM -0.347 | [3]; compound concentration: 50uM 0.151 | [3]; compound concentration: 200uM -0.708 | [4]; compound concentration: 50uM 0.209 | [4]; compound concentration: 200uM -0.13 | [5]; compound concentration: 50uM 0.141 | [5]; compound concentration: 200uM -0.46 | [6]; compound concentration: 0.78uM -0.028 | [6]; compound concentration: 1.56uM 0.0284 | [6]; compound concentration: 3.13uM -0.0886 | [6]; compound concentration: 6.25uM -0.0483 | [6]; compound concentration: 12.5uM -0.117 | [6]; compound concentration: 25uM -0.177 | [6]; compound concentration: 50uM -0.175 | [6]; compound concentration: 100uM -0.0863 | [6]; compound concentration: 200uM -0.2 | [7]; compound concentration: 0.78uM -0.148 | [7]; compound concentration: 1.56uM -0.0805 | [7]; compound concentration: 3.13uM -0.0521 | [7]; compound concentration: 6.25uM -0.105 | [7]; compound concentration: 12.5uM -0.0644 | [7]; compound concentration: 25uM -0.126 | [7]; compound concentration: 50uM -0.193 | [7]; compound concentration: 100uM -0.134 | [7]; compound concentration: 200uM -0.343 | [8]; compound concentration: 0.78uM -0.009 | [8]; compound concentration: 1.56uM -0.013 | [8]; compound concentration: 3.13uM -0.0452 | [8]; compound concentration: 6.25uM -0.0162 | [8]; compound concentration: 12.5uM -0.088 | [8]; compound concentration: 25uM -0.093 | [8]; compound concentration: 50uM -0.0741 | [8]; compound concentration: 100uM -0.151 | [8]; compound concentration: 200uM -0.346 | [9]; compound concentration: 50uM -0.366 | [10]; compound concentration: 50uM -0.409
